Hits are enriched below; roughly 3.1% of the tested compounds scored in any of these assays.
PLK1 PBD inh: PLK1 (human) polo-box domain binding inhibition; P53350; Plk1 PBD binding of FITC phosphopeptide, fluorescence polarization; Potency, µM, actives largely listed as inhibitors; hit rate 2.8% among 360,000; also: series mostly up to about 57 µM; nearly all actives have a fitted effect of over 65% in size
Pin1 inhibitor: blocks the human prolyl isomerase Pin1; Q13526; Potency, µM (series often up to 115 µM), usual class: inhibitors; Pin1 FP peptide displacement, HiFluor488, 10 min; AID 504891; hit rate 0.009% among 390,000; active = well fitted inhibition curve with a large enough effect in the polarisation, with a control signal flat, not every such curve was filed as active; inconclusive = small, poorly fitted or top-dose-only effect, or effect the other way, or a change in a side signal; inactive = no such curve, though single readings can be large or run the other way; the % refers to the polarisation
Target sequence (Q13526 whole entry, looked up): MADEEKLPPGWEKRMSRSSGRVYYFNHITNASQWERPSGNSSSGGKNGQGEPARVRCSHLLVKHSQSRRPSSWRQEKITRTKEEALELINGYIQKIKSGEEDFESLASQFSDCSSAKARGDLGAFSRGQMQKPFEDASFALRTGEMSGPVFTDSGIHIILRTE
VDR inhibitor: blocks the human vitamin D receptor | P11473 | VDR-SRC2-3 peptide fluorescence polarization, 2 h | Potency, µM, most hits filed as inhibitors | hit rate 0.93% among 400,000 | AID 504847
Target sequence (P11473 whole entry, looked up): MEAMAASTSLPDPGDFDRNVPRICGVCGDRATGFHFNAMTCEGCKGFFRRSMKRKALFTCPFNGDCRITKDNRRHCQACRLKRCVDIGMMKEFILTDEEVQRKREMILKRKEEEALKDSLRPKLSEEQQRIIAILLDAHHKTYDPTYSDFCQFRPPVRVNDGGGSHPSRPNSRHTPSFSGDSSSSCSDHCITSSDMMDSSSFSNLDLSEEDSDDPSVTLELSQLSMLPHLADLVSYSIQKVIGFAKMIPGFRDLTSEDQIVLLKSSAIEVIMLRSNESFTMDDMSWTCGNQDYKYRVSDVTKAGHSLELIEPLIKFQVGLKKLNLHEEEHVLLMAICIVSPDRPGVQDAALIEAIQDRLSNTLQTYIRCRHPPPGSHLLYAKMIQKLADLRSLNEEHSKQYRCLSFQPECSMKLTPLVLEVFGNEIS
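Fluorescence polarization assay of small-molecule disruption of VDR binding to coregulator peptide SRC2-3. Compounds and controls pin-transferred, then read after 2 h incubation at ambient room temperature.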
Tb PFK block: blocks T. brucei phosphofructokinase | O15648 | T. brucei PFK, ADP-Glo luminescence | Potency, µM (titrated, usually from 57.5 µM), most hits filed as inhibitors | hit rate 0.17% among 330,000; also: nearly all actives have a fitted effect of over 60% in size
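1.25 nM PFK with 0.5 mM F6P and 0.1 mM ATP in 0.1 M TEA pH 8.0, 5 mM MgCl2, incubated 45 min at room temperature; ADP measured by ADP-Glo luminescence; compounds titrated up to 57 uM.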
S-ASM inh: blocks human secretory acid sphingomyelinase | P17405 | placental ASM, HMU-PC fluorogenic substrate, 60 min | Potency, µM (highest dose often 57.5 µM), most hits filed as inhibitors | hit rate 0.006% among 340,000 | AID 504937
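Fluorogenic HMU-PC substrate (9 uM final) is turned over by placental ASM in 60 min at 37 C after a 10 min compound preincubation. Reaction ended by alkaline stop (pH 10), with fluorescence read at 386/447 nm.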
TDP1 inh: blocks human tyrosyl-DNA phosphodiesterase 1 | Potency, µM (highest dose often 130 µM), actives largely listed as inhibitors | recombinant TDP1, AlphaScreen DNA substrate cleavage | hit rate 0.28% among 350,000; also: nearly all actives have a fitted effect of over 40% in size
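Recombinant human Tdp1 (E. coli-expressed, 1 nM final) preincubated with compounds 15 min at room temperature, then 5'-biotin/3'-phosphotyrosine-FITC DNA substrate (15 nM final) added for 5 min. AlphaScreen beads (10 ug/ml final) added 10 min; cleavage lowers signal.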
VDR confirm: confirmation of human vitamin D receptor inhibitors. Potency, µM, most hits filed as inhibitors. AID 602199. VDR-coactivator inhibition assay, qHTS confirmation. hit rate 89% among 840. shares compounds with VDR inhibitor
VDR FP: confirmation of human VDR-coactivator binding inhibitors, fluorescein label. AID 602200. Potency, µM (highest dose often 57.1 µM), actives largely listed as inhibitors. shares compounds with VDR inhibitor. VDR-coactivator binding, fluorescein fluorescence polarization. hit rate 48% among 840
VDR bla: confirmation of human vitamin D receptor inhibitors in reporter cells; shares compounds with VDR inhibitor; VDR beta-lactamase reporter cells, FRET ratio; cells co-treated with VDR agonist LG190178; Potency, µM (highest dose often 46.1 µM), usual class: inhibitors; hit rate 23% among 840; AID 602202
VDR cytotox: cell toxicity, VDR inhibitor hit counter-screen | shares compounds with VDR inhibitor | cytotoxicity counter-screen, cell viability, qHTS | Potency, µM (highest dose often 48.3 µM), most hits filed as cytotoxic | hit rate 18% among 840 | AID 602204; also: nearly all actives have a fitted effect of over 75% in size
Numbers stand for hits; . = inactive; ? = inconclusive; / = no result given; [ ] = dose if it differs, or a comment. Unless noted, calls follow the shape of the dose curve; as a rule, active = well fitted curve in the direction sought with a large enough effect; inconclusive = small, poorly fitted or top-dose-only effect, or another doubt; inactive = no such curve, though single readings can be large; an effect the other way counts as inactive or inconclusive.

SMILES	PLK1 PBD inh	Pin1 inhibitor	VDR inhibitor	Tb PFK block	S-ASM inh	TDP1 inh	VDR confirm	VDR FP	VDR bla	VDR cytotox
Cc1ccccc1OCc1nc2ccc(S(=O)(=O)N3CCOCC3)cc2[nH]1	9.5µM	.	40µM	.	.	.	21	?	.	.
COC(=O)C1=C(C(=O)OC)[C@@H]2N(C)c3ccc(OC)cc3[C@@]23C[C@@H](C(=O)OC)N(S(=O)(=O)c2ccc(C#N)cc2)C3=N1	/	/	/	/	/	.[12.3 µM]	/	/	/	/
O=C(NCc1cccnc1)/C(=C\c1ccc(-c2cccc(Cl)c2)o1)S(=O)(=O)c1ccccc1	.	.	45µM	.	.	.	24	?	6.5µM	18µM
O=c1c2ccccc2nc2sc(Nc3ccc4c(c3)CNC4)nn12	/	.	/	/	/	/	/	/	/	/
COC(=O)Cc1c(C)c2ccc3c(c2oc1=O)CN(Cc1ccccc1OC)CO3	/	.	.	/	/	.	/	/	/	/
COC(=O)C1=C[C@@H](C(=O)OC)C2C3=C(C(=O)[C@@]2(C)NC(=O)c2ccccc2)[C@H](c2ccccc2)[C@@H]2C(=O)N(c4ccccc4)C(=O)[C@@H]2[C@@H]3C1 (stereo partly drawn)	/	.	.	/	/	.	/	/	/	/
COc1ccc(S(=O)(=O)Nc2cc(Sc3ncn[nH]3)c(O)c3ccccc23)cc1	/	?	20µM	?	/	.	21.2	?	?	18.4µM
COc1cc(C2Oc3ccccc3C=C2[N+](=O)[O-])cc(OC)c1OC (stereo not drawn)	4.2µM	.	22µM	.	.	.	17	?	?	?
C#CCOc1ccc(/C=C2/C(=O)ON=C2C)cc1Cl	2.1µM	.	45µM	.	.	/	6	?	.	.
CCCCn1cc(S(=O)(=O)c2ccc(CC)cc2)c(=O)c2cc(F)c(N3CCCC(C)C3)cc21 (stereo not drawn)	/	.	.	/	/	.	/	/	/	/
CC(C)C[C@@H](CNCC(=O)[C@H](CC(C)C)NC(=O)c1[nH]cnc1C(=O)N[C@@H](C)CN)NC(=O)c1nc[nH]c1C(=O)N[C@@H](CC(=O)O)C(=O)O	?	.	?	/	.	/	/	/	/	/
O=C(Nc1nnc(COc2ccc(Cl)cc2)s1)c1ccco1	2.7µM	.	28µM	?	.	79µM	4.2	?	.	.
CNc1ccc(Br)cc(C(=O)/C=C/c2ccc(Cl)cc2Cl)c1=O	?	?	?	.	.	.	3.5	?	?	.
CSc1nnc(NC(=O)c2nc(S(=O)(=O)Cc3ccccc3)ncc2Cl)s1	30µM	.	?	.	.	.	10	8.9µM	5.2µM	27µM
CCOC(=O)C1(Cc2cccc(OC)c2)CCN(Cc2ccccc2)CC1	.	.	.	.	.	/	/	/	/	/
COc1ccc2[nH]c3c(=O)n(CCCC(=O)NC4CCC(C)CC4)c(=S)[nH]c3c2c1 (stereo not drawn)	.	.	.	.	.	.	/	/	/	/
Cc1ccc2[nH]c(=O)c(CN(Cc3ccccc3)Cc3nnnn3Cc3ccco3)cc2c1	/	.	.	/	/	.	/	/	/	/
COc1ccc(-n2c(SCC#N)nc3c(sc(=S)n3-c3ccccc3)c2=O)c(OC)c1	5.97µM	.	25.1µM	.	.	/	8.44	?	.	.
O=S(=O)(/N=C(/Sc1ccccc1)c1ccccc1)c1ccc(Cl)cc1	/	.	50µM	/	/	.	7.1	16µM	.	?
NNC(=O)CSc1cccc2cccnc12	.	.	.	.	.	.	/	/	/	/
CCOc1ccc(NC(=O)CC2SC(=O)N(c3ccccc3)C2=O)cc1 (stereo not drawn)	9.5µM	.	28µM	?	.	.	?	?	.	.
N#Cc1cccc(NC(=O)CSc2sc3c(O)cc(=O)[nH]c3c2C#N)c1	.	?	.	.	.	.	/	/	/	/
CCc1ccc(/C=C/C(=O)c2ccc(S(=O)(=O)N(C)C)cc2)cc1	.	.	?	.	.	.	?	6.3µM	.	?
Cc1cc(C=C(C#N)C#N)c(C)n1-c1ccccc1	.	.	.	.[0.46 µM]	.	.	/	/	/	/
CC(=O)Oc1oc(-c2ccccc2)nc1C=Nc1ccccc1	?	.	40µM	.	.	.	11	13µM	.	.
SMILES	PLK1 PBD inh	Pin1 inhibitor	VDR inhibitor	Tb PFK block	S-ASM inh	TDP1 inh	VDR confirm	VDR FP	VDR bla	VDR cytotox
COc1cc(-c2ccc3ncnc(NCCc4cnc[nH]4)c3c2)cc(OC)c1OC	/	.	/	/	/	/	/	/	/	/
O=C(/C=C/c1cccc(Cl)c1)c1nc2ccccc2[nH]1	?	.	45µM	.	.	.	8.4	?	?	?
Cc1ccc(/C=c2\sc3nc(-c4cccnc4)nn3c2=O)cc1	.	.	?	.	.	.	2.2	1.1µM	.	.
Cc1ccccc1N1CC(=O)N(c2ccccc2C)CC1=O	.	.	.	.	.	.	/	/	/	/
Cc1nc(NC(=O)c2ccc(Cl)cc2)sc1Cc1ccc2c(c1)OCO2	?	.	79µM	.	.	.	?	?	.	?
CC(C)Oc1ccc(C(=O)/C=C2/C(=O)Nc3ccccc32)cc1	?	.	28.2µM	.	.	/	15	10µM	.	?
O=C1N[C@@H]2[C@H](CCCCC(=O)Oc3ccc([N+](=O)[O-])cc3)SC[C@H]2N1	/	/	?	/	/	.	/	/	/	/
CS(=O)(=O)c1nc(-c2ccc(F)cc2)cc(C(F)(F)F)n1	24µM	.	7.9µM	.	.	.	19	?	?	?
COC(=O)[C@@H]1[C@@H](C#N)C2(c3ccccc3-c3ccccc32)N(c2ccc(Cl)cc2)N1C#N	?	.	25µM	.	.	.	24	?	?	?
Cc1ccc(C(=O)c2no[n+]([O-])c2C(=O)c2ccc(C)cc2)cc1	?	/	?	.	.	.	10	17.8µM	6.51µM	13.4µM
Cc1ccc(C2=NS(=O)(=O)N(C)C(C(=O)NCc3cccs3)=C2)cc1	.	.	.	.	.	/	/	/	/	/
Cc1ccc(CCC(=O)Nc2ccc(Cl)cc2)o1	.	.	.	.	.	/	/	/	/	/
CCOC(=O)CNCCC(=O)c1ccc(Br)cc1	12µM	.	50µM	.	/	.	21	22µM	?	?
O=S(=O)(/N=C(/Sc1ccc(Cl)cc1)c1ccccc1)c1ccccc1	/	.	35µM	/	/	?	3.5	11µM	.	.
Cc1ccc(C)c(N2CCN(C(=O)C3CCCN(S(=O)(=O)c4ccc5c(c4)oc(=O)n5C)C3)CC2)c1 (stereo not drawn)	/	.	.	/	/	.	/	/	/	/
COc1ccc(N=Cc2nc(-c3ccccc3)oc2OC(=O)c2ccccc2)cc1	?	.	40µM	.	.	.	9.5	?	.	.
Fc1cc(Br)ccc1Nc1c2c(nc3nc(-c4cccs4)nn13)CCCC2	/	?	.	/	/	.	/	/	/	/
